According to PubChem BioAssay AID1159580 (chemical genetic matrix, 2015):
Screen size: about 5,500 compounds; about 2,000 (36%) were called active. Inconclusive results (about 18%) are left out. Cut-off read from the data, not from the text of the source: active = normalized growth mostly below about 0.91 (no sharp cut-off); inconclusive = no clear call, values can overlap the other calls; inactive = mostly above about 0.92. Some of the results follow.

Assay: chemical genetic growth profiling, strain panel (AID 1159580);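 note: tested at 20 µM; growth read once vehicle control cultures reached saturation at 30 °C; 1 = growth at the plate median or of vehicle wells; lower values mean less growth of the strain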
Conditions: growth OD

Measured: normalized growth

Cc1ccc(C(C)C)c(O)c1C(=O)O
active: S. cerevisiae deletion strains, locus YDL185W, strain tfp1, active compounds read low 0.784 | S. cerevisiae deletion strains, locus YER155C, strain BEM2, active compounds read low 0.914 | S. cerevisiae deletion strains, locus YGL078C, strain dbp3, active compounds read low 0.859 | S. cerevisiae deletion strains, locus YHR094C, strain hxt1, active compounds read low 0.923 | S. cerevisiae deletion strains, locus YIL125W, strain kgd1, active compounds read low 0.808 | S. cerevisiae deletion strains, locus YJL168C, strain set2, active compounds read low 0.921 | S. cerevisiae deletion strains, locus YKL068W, active compounds read low 0.82 | S. cerevisiae deletion strains, locus YKL085W, strain MDH1 (second series), active compounds read low 0.83 | S. cerevisiae deletion strains, locus YKL085W, strain MDH1, active compounds read low 0.83 | S. cerevisiae deletion strains, locus YLR102C, strain apc9, active compounds read low 0.918 | S. cerevisiae deletion strains, locus YML124C, strain tub3, active compounds read low 0.929 | S. cerevisiae deletion strains, locus YNL250W, strain rad50, active compounds read low 0.848 | S. cerevisiae deletion strains, locus YNL271C, strain bni1, active compounds read low 0.831 | S. cerevisiae deletion strains, locus YNL298W, strain CLA4, active compounds read low 0.842 | S. cerevisiae deletion strains, locus YOR144C, strain elg1, active compounds read low 0.928 | S. cerevisiae deletion strains, locus YPR119W, strain clb2, active compounds read low 0.918 | S. cerevisiae deletion strains, locus YPR141C, strain kar3, active compounds read low 0.797 | S. cerevisiae deletion strains, locus YPR163C, strain tif3, active compounds read low 0.908
inactive: S. cerevisiae deletion strains, locus YAL013W, strain DEP1, active compounds read low 0.993 | S. cerevisiae deletion strains, locus YBR021W, strain FUR4, active compounds read low 0.912 | S. cerevisiae deletion strains, locus YBR229C, strain ROT2, active compounds read low 0.986 | S. cerevisiae deletion strains, locus YCL029C, strain bik1, active compounds read low 0.951 | S. cerevisiae deletion strains, locus YDL035C, strain GPR1, active compounds read low 0.997 | S. cerevisiae deletion strains, locus YDL074C, strain BRE1, active compounds read low 0.998 | S. cerevisiae deletion strains, locus YDL101C, strain DUN1, active compounds read low 0.999 | S. cerevisiae deletion strains, locus YDL134C, strain PPH21, active compounds read low 0.998 | S. cerevisiae deletion strains, locus YDL192W, strain arf1, active compounds read low 0.95 | S. cerevisiae deletion strains, locus YDR101C, strain arx1, active compounds read low 0.971 | S. cerevisiae deletion strains, locus YDR162C, strain NBP2, active compounds read low 0.977 | S. cerevisiae deletion strains, locus YDR318W, strain mcm21, active compounds read low 0.96 | S. cerevisiae deletion strains, locus YDR388W, active compounds read low 0.935 | S. cerevisiae deletion strains, locus YDR502C, strain sam2, active compounds read low 0.957 | S. cerevisiae deletion strains, locus YEL061C, strain CIN8, active compounds read low 0.981 | S. cerevisiae deletion strains, locus YER110C, active compounds read low 0.959 | S. cerevisiae deletion strains, locus YER167W, strain BCK2, active compounds read low 0.973 | S. cerevisiae deletion strains, locus YGL086W, strain mad1, active compounds read low 0.975 | S. cerevisiae deletion strains, locus YGL248W, strain PDE1, active compounds read low 0.995 | S. cerevisiae deletion strains, locus YGR078C, strain PAC10, active compounds read low 1 | S. cerevisiae deletion strains, locus YGR135W, strain pre9, active compounds read low 0.975 | S. cerevisiae deletion strains, locus YGR252W, strain gcn5, active compounds read low 0.919 | S. cerevisiae deletion strains, locus YHR030C, strain SLT2, active compounds read low 0.97 | S. cerevisiae deletion strains, locus YHR079C, strain IRE1 (second series), active compounds read low 0.936 | S. cerevisiae deletion strains, locus YHR129C, strain ARP1, active compounds read low 0.965 | S. cerevisiae deletion strains, locus YHR200W, strain rpn10, active compounds read low 0.945 | S. cerevisiae deletion strains, locus YIL066C, strain RNR3, active compounds read low 1.01 | S. cerevisiae deletion strains, locus YIL073C, strain SPO22, active compounds read low 1 | S. cerevisiae deletion strains, locus YIR030C, strain dcg1, active compounds read low 0.949 | S. cerevisiae deletion strains, locus YJL095W, strain BCK1, active compounds read low 0.992 | S. cerevisiae deletion strains, locus YJL134W, strain LCB3, active compounds read low 0.955 | S. cerevisiae deletion strains, locus YJL187C, strain SWE1 (second series), active compounds read low 1.01 | S. cerevisiae deletion strains, locus YJR043C, strain POL32, active compounds read low 0.981 | S. cerevisiae deletion strains, locus YJR075W, strain HOC1, active compounds read low 0.998 | S. cerevisiae deletion strains, locus YKL009W, strain mrt4, active compounds read low 0.897 | S. cerevisiae deletion strains, locus YKL190W, strain CNB1, active compounds read low 0.987 | S. cerevisiae deletion strains, locus YKR001C, strain vps1, active compounds read low 0.917 | S. cerevisiae deletion strains, locus YLR039C, strain RIC1, active compounds read low 0.943 | S. cerevisiae deletion strains, locus YLR058C, strain SHM2, active compounds read low 0.995 | S. cerevisiae deletion strains, locus YLR262C, strain YPT6, active compounds read low 0.986 | S. cerevisiae deletion strains, locus YLR268W, strain sec22, active compounds read low 0.96 | S. cerevisiae deletion strains, locus YLR330W, strain CHS5, active compounds read low 0.947 | S. cerevisiae deletion strains, locus YLR342W, strain FKS1 (second series), active compounds read low 0.973 | S. cerevisiae deletion strains, locus YLR371W, strain rom2, active compounds read low 0.94 | S. cerevisiae deletion strains, locus YLR418C, strain cdc73, active compounds read low 0.946 | S. cerevisiae deletion strains, locus YML016C, strain PPZ1, active compounds read low 0.977 | S. cerevisiae deletion strains, locus YML032C, strain rad52, active compounds read low 0.959 | S. cerevisiae deletion strains, locus YMR078C, strain ctf18, active compounds read low 0.916 | S. cerevisiae deletion strains, locus YMR223W, strain ubp8, active compounds read low 0.972 | S. cerevisiae deletion strains, locus YMR263W, strain SAP30, active compounds read low 0.989 | S. cerevisiae deletion strains, locus YMR307W, strain GAS1, active compounds read low 0.967 | S. cerevisiae deletion strains, locus YNL067W, strain RPL9B, active compounds read low 0.997 | S. cerevisiae deletion strains, locus YNL128W, strain TEP1, active compounds read low 1.01 | S. cerevisiae deletion strains, locus YNL233W, strain BNI4, active compounds read low 0.993 | S. cerevisiae deletion strains, locus YNL307C, strain MCK1, active compounds read low 0.928 | S. cerevisiae deletion strains, locus YNR052C, strain pop2, active compounds read low 0.951 | S. cerevisiae deletion strains, locus YOL006C, strain TOP1, active compounds read low 0.977 | S. cerevisiae deletion strains, locus YOL012C, strain htz1 1.59 | S. cerevisiae deletion strains, locus YOL147C, strain pex11, active compounds read low 0.937 | S. cerevisiae deletion strains, locus YOR061W, strain CKA2, active compounds read low 0.989 | S. cerevisiae deletion strains, locus YOR069W, strain VPS5, active compounds read low 0.974 | S. cerevisiae deletion strains, locus YOR136W, strain idh2, active compounds read low 0.979 | S. cerevisiae deletion strains, locus YOR184W, strain ser1, active compounds read low 0.962 | S. cerevisiae deletion strains, locus YOR316C, strain cot1, active compounds read low 0.93 | S. cerevisiae deletion strains, locus YPL241C, strain CIN2, active compounds read low 0.971 | S. cerevisiae deletion strains, locus YPR167C, strain met16, active compounds read low 0.936 | S. cerevisiae deletion strains, strain wtn01, active compounds read low 0.955 | S. cerevisiae strains, strain wild type, active compounds read low 0.988
